B2AR arrestin – recruits beta-arrestin to the human beta2-adrenergic receptor; beta-arrestin recruitment to beta2AR, cell-based reporter; P07550; 330,000 compounds, 0.02% hits; AID 492947; Potency, µM (top dose mostly 46.1 µM), hits mostly activators; active = well fitted activation curve with a large enough effect; inconclusive = small, poorly fitted or top-dose-only effect; note: nearly all actives have a fitted effect of over 65% in size
D2 ag-1 – agonists of human D2 dopamine receptor; P14416; HEK293 T-REx D2 cells, calcium flux agonist mode; activation, % at 2 µM; 340,000 compounds, 0.53% hits; AID 485358;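 active = activation over 3 SD above normal in the single-dose calcium agonist read, cut at about 30% in these data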
Target sequence (P14416 whole entry, looked up): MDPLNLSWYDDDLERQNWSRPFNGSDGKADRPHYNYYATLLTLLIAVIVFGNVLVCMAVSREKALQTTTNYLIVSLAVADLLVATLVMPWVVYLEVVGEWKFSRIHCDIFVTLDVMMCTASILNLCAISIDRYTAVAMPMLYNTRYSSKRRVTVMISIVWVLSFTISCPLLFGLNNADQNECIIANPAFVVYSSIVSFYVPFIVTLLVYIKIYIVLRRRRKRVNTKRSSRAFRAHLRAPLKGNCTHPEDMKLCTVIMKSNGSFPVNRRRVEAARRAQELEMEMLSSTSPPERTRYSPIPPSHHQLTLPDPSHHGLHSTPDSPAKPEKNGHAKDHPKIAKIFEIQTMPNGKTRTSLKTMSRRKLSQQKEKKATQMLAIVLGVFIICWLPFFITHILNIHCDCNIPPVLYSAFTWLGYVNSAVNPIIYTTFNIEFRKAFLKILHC
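Tetracycline-induced HEK293 T-REx cells with force-coupled D2 receptor, plated overnight at 30 C, loaded with no-wash calcium dye. After a 10 s baseline, compound was pin-added and calcium flux read kinetically for 180 s; calcium rises flagged agonists.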
D2 ag-2 – human D2 receptor agonism in beta-arrestin assay | P14416 | DiscoveRx PathHunter D2 beta-arrestin, luminescence, 90 min; 100% = 57 uM dopamine signal | activation, % (concentration not given with the values) | 360,000 compounds, 0.084% hits | AID 624465; in the data active = activation above about 40%; inconclusive = between about 15% and that limit
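Agonist mode: compounds alone added to overnight-plated D2 PathHunter cells for 90 min at 37 C, with 57 uM final dopamine (EC100) defining full response. Beta-arrestin recruitment detected by chemiluminescent reagent, read after 1 h at ambient temperature.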
D2 antagonist – antagonists of human D2 dopamine receptor; P14416; HEK293 TREx D2 cells, calcium flux, dopamine EC80; inhibition, % at 10 µM; 340,000 compounds, 2% hits; AID 485344; in the data active = inhibition above about 30%; inactive = below that, where a call was filed
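HEK293 T-REx D2 cells, tet-induced, calcium dye no-wash. Cpd pintool add, 180 s kinetic, then EC80 DA, 180 s kinetic. Ca flux read.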
D2 PAM-1 – positively modulates the human D2 dopamine receptor allosterically; HEK293 T-REx D2, calcium flux, EC20 dopamine potentiation; potentiation, % at 10 µM; 340,000 compounds, 0.34% hits; AID 485347;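 active = potentiation over 3 SD above the plate norm, cut at about 30% in these data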
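Using a no-wash calcium dye in inducible, force-coupled HEK293 Trex cells expressing D2, we tracked fluorescence each second for 180 s after compound, then for 180 s after EC20 dopamine to detect augmented signalling.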
D2 PAM-2 – human D2 receptor positive allosteric modulation. P14416. DiscoveRx D2 beta-arrestin cells, luminescence, 90 min; 100% = 57 uM dopamine signal. potentiation, % (no concentration beside the values). 360,000 compounds, 0.23% hits; in the data active = potentiation above about 50%; inconclusive = mostly about 30% to 49%
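PathHunter beta-arrestin assay in DiscoveRx D2 cells. Compounds were added with an EC20 of dopamine (50 nM final) for 90 min at 37 deg C. Luminescence was read 1 h after detection reagent, with 57 uM dopamine as the EC100 control.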
A number is an active result; n = inactive; u = inconclusive; x = not tested or not shown. Only some compounds are listed: those with a hit (about 2.4% of all), similar ones and a draw of the others.

SMILES	B2AR arrestin	D2 ag-1	D2 ag-2	D2 antagonist	D2 PAM-1	D2 PAM-2
COc1ccc(-c2cc(C(=O)Nc3cccnc3Cl)no2)cc1	n	n	n	n	n	n
CCOC(=O)CS(=O)(=O)CC(=O)Nc1ccc([N+](=O)[O-])cc1OC	n	n	n	n	n	n
Cc1ccc(OCCNC(=O)c2ccccc2SCC(=O)N2CCCC2)cc1	n	x	n	x	x	n
O=C1OCCC1Sc1nc2ccccc2s1 (stereo not drawn)	n	n	n	n	n	n
Cc1cc(Br)c(NC(=O)COC(=O)C2CCCCC2)c(Br)c1	n	x	n	x	x	n
Cc1ccc(/C=N/NC(=O)CNC(=O)c2ccc(C)c([N+](=O)[O-])c2)o1	n	n	n	n	n	n
Cc1cc(=O)[nH]c(SCC(=O)NCC2CCCO2)n1 (stereo not drawn)	n	n	n	34	n	n
CCc1ccc(NC(=O)CN(Cc2ccccc2)S(=O)(=O)c2ccc3nc(C)sc3c2)cc1	x	x	x	x	n	x
O=C(NC1CCN(Cc2ccccc2)CC1)c1cncc(Br)c1	n	n	n	85	n	n
COc1cccc(/C=C(\C(=O)O)c2ccccc2)c1	n	n	n	n	n	n
Cc1cc2ccccn2c1C(=O)c1ccc([N+](=O)[O-])o1	n	n	n	36	n	n
O=C(CSc1cccc[n+]1[O-])Nc1ccc2c(c1)OCCO2	n	n	n	n	n	n
CC(=O)Nc1ccc(NC(=O)C(C)OC(=O)C2(c3ccccc3F)CCCC2)cc1 (stereo not drawn)	n	n	n	n	n	n
COc1cccc(CNS(=O)(=O)c2ccc3c(c2)N(C)CCO3)c1	n	n	n	39	n	n
Cc1nn(C)c(C(=O)NCc2ccc(Cl)cc2)c1Cl	n	n	n	44	n	n
Cc1[nH]n2c(=O)c3c(nc2c1-c1ccc(F)cc1)CCCC3	n	n	n	35.6	n	n
Clc1ccc(OCCCN2CCCCC2)c(Br)c1	n	n	n	38	n	n
COc1ccc(C(C(=O)NC2CCCC2)N(C(=O)c2ccoc2C)c2ccc(C)cc2)cc1 (stereo not drawn)	n	n	n	50	n	n
O=C(COC(=O)c1cccs1)Nc1cccc(S(=O)(=O)N2CCOCC2)c1	n	n	n	36	n	n
CN1CCCC(CC2Oc3ccccc3Sc3ccccc32)C1 (stereo not drawn)	n	n	n	95.7	n	n
CCC(=O)Nc1ccc2c(c1)OCCO2	n	n	n	n	30.2	n
CC(=O)Nc1ccc(NC(=O)COc2cc(O)c3c(c2)OC(C)(C)CC3=O)cc1	n	n	n	n	n	n
COc1ccc(NC(=O)/C=C/c2cc(Br)ccc2OC)cc1	n	n	n	49.5	n	n
O=C(O)c1cc2c(s1)-c1ccccc1CC2	n	n	n	n	n	n
COc1ccc(C(CNC(=O)CCNS(=O)(=O)c2ccc(Br)cc2)N2CCCC2)cc1 (stereo not drawn)	n	n	n	n	n	n
SMILES	B2AR arrestin	D2 ag-1	D2 ag-2	D2 antagonist	D2 PAM-1	D2 PAM-2
Cc1ccc(Nc2nc3c(S(=O)(=O)c4ccccc4)nnn3c3ccc(Cl)cc23)c(C)c1	x	x	x	x	n	x
O=C(CSC1=NCCN1)Nc1cccc([N+](=O)[O-])c1	n	n	n	49	n	n
CN(C)c1nc(Oc2ccc(=O)[nH]n2)nc(N2CCCCC2)n1	x	n	n	31	n	n
COc1ccc([C@H]2CC(=O)C=C(c3ccc(C)c4ccccc34)C2)cc1	n	n	n	n	n	n
Cc1cc(C(=O)N/N=C/c2cn[nH]c2-c2ccccc2)cs1	n	n	n	30	n	n
CCOC(=O)C1=C(COC(=O)COc2ccc(Br)cc2)NC(=O)NC1C (stereo not drawn)	n	n	n	83	n	n
COc1ccc(OCc2cc(/C=N\NC(=O)c3ccccc3)ccc2OC)cc1	n	n	n	n	n	n
O=C(NCC(c1cccnc1)N1CCOCC1)c1cccs1 (stereo not drawn)	n	n	n	34	n	n

Screening results as filed in PubChem.
